# This is a sample that favours compounds with a hit; in the whole collection about 3% have one here.
# Nrf2 block: inhibitors of Nrf2 signaling | hit rate 2.1% among 360,000 | AID 504444 | Potency, µM (series often up to 46 µM), for the others: top-dose activity change, negative = inhibition, usual class: inhibitors | A549 ARE-Fluc reporter, luciferase luminescence, 18-24 h; note: % is set by controls: 0 for no effect and ±100 for the full control effect; nearly all actives have a fitted effect of over 60% in size
#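 A549 ARE_Fluc cells (5000/well, 5% FBS OPTI-MEM) pre-incubated 2 h, then treated with compounds 18-24 h at 37C/5% CO2 in concentration-response. CellTiter-Fluor viability read first; BugLite luciferase luminescence after 15 min at room temperature gives Nrf2 activity.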
# Nrf2 ARE act: Nrf2 pathway activation. hit rate 0.31% among 410,000. AID 624171. AREc32 ARE-luciferase reporter (MCF7-derived line), luminescence, 24 h. Potency, µM (top dose mostly 46.1 µM), without a hit: at the highest dose activation, usual class: activators; note: % of control where 0% means no effect; nearly all actives have a fitted effect of over 65% in size
#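 Steps: seed AREc32_Fluc cells (1000/well, 5% FBS OPTI-MEM); incubate overnight at 37 deg C; add 23 nL compound; incubate 24 hr; add Steady-Glo; hold 30 min RT; read luminescence.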
# GALK inh: galactokinase (human) inhibition. hit rate 0.007% among 270,000. Purified GALK, Kinase-Glo residual ATP luminescence. AID 1868. Potency, µM (doses to about 57.5 µM), for the others: at the top dose activity change, negative = inhibition, most hits filed as inhibitors. P51570; note: % is set by controls: 0 for no effect and ±100 for the full control effect
# Target sequence (P51570 whole entry, looked up): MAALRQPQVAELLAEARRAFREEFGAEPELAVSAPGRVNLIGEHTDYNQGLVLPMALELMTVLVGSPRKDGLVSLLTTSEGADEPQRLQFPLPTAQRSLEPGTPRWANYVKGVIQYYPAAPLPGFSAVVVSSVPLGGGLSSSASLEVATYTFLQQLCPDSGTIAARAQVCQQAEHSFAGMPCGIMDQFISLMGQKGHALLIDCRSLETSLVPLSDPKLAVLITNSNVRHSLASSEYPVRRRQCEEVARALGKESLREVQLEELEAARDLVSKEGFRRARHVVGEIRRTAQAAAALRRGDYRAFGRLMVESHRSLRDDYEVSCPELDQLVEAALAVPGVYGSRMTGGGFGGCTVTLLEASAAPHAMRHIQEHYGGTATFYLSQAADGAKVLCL
#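 Luminescence from leftover ATP (Ultra-Glo luciferase/luciferin) served as read-out after a 1 h room-temperature reaction of 5 nM GALK with 35 uM ATP and 100 uM galactose.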
# A549 tox: kills or reduces viability of A549 cells in Nrf2 counter-screen | A549 ARE-Fluc cells, CellTiter-Fluor viability, 18-24 h | Potency, µM (series often up to 46 µM), inactives show top-dose activity change, negative = cytotoxicity, hits mostly inhibitors | hit rate 0.16% among 390,000; note: % is set by controls: 0 for no effect and ±100 for the full control effect
#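 A549 ARE-Fluc cells in 5% FBS OPTI-MEM, 5000 cells/well, rested 2 h then exposed to compounds in concentration-response for 18-24 h at 37 °C. Viability by CellTiter-Fluor fluorescence (Ex 405/Em 525) after 30 min; luciferase luminescence (BugLite, 15 min, RT) read afterwards.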
# rTrxR1 inhibitor: inhibitors of rat thioredoxin reductase 1 | O89049 | recombinant rTrxR1, NADPH fluorescence consumption, selenite substrate | Potency, µM (top dose mostly 114 µM), inactives show at the highest dose activity change, negative = inhibition, most hits filed as inhibitors | hit rate 1% among 390,000 | AID 588453; note: % is set by controls: 0 for no effect and ±100 for the full control effect; nearly all actives have a fitted effect of over 65% in size
#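 Rat TrxR1 (90 nM in the dispensed reagent) was pre-reduced with 400 uM NADPH for 5 min at room temperature, then incubated with compound for 15 min. After 400 uM selenite was added, NADPH fluorescence (Ex 340/Em 450 nm) was followed for 8 min.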
# TrxR1 substrate: substrates of rat thioredoxin reductase 1 | O89049 | purified TrxR1 substrate turnover, NADPH consumption readout | Potency, µM (series often up to 114 µM), for the others: at the highest dose activity change, negative = substrate turnover | hit rate 0.01% among 390,000; note: % is set by controls: 0 for no effect and ±100 for the full control effect; nearly all actives have a fitted effect of over 50% in size
#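 Rat TrxR1, dispensed at 90 nM, was prereduced with 400 uM NADPH (final) for 5 min at ~22 deg C, then incubated with compound 15 min before 400 uM selenite. A first-read NADPH fluorescence drop versus no-compound background flagged substrates.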
# * marks the source's active call; other numbers are inactive results; ? = inconclusive; nt = no result shown; [ ] = remark or other dose. Calls come from the whole dose curve; as a rule, active = well fitted curve in the direction sought with a large enough effect; inconclusive = small, poorly fitted or top-dose-only effect, or another doubt; inactive = no such curve, though single readings can be large; an effect the other way counts as inactive or inconclusive. Potency is the fitted concentration of half-maximal effect.
SMILES,Nrf2 block,Nrf2 ARE act,GALK inh,A549 tox,rTrxR1 inhibitor,TrxR1 substrate
COC(=O)N1C(=O)[C@](CC(C)C)(c2ccccc2)N1C(=O)OC,15.3%,10.4%,nt,2.2%,2µM*,-6.3%
CCOC(=O)c1cccc(NC(=O)c2cc3cc4ccc(C)cc4nc3s2)c1,?,-0.6%,nt,4.1%,-6.2%,29.3%
Cc1ccccc1NC(=O)Cn1c(=O)n(Cc2ccccc2)c(=O)c2sc3ccccc3c21,11.9%,-0.8%,nt,-6.2%,20.7%,8.9%
Cc1ccc(-c2csc(NC(=O)c3cccc(S(=O)(=O)N4CCN(C)CC4)c3)n2)cc1,-18.7%,2.6%,0.4%,-5.9%,6.6%[57.1 µM],-5.6%[57.1 µM]
CCOc1ccc(C2c3c(oc4ccccc4c3=O)C(=O)N2CCCN2CCOCC2)cc1OCC (stereo not given),4.2%,2.9%,-0.1%,2.1%,?,2.0%
CCc1sc(Nc2cccc(C)c2C)nc1-c1cc2cccc(OC)c2oc1=O,nt,-1.0%,nt,-5.4%,20.0%[57.1 µM],2.5%[57.1 µM]
CN(C)S(=O)(=O)c1cccc(NC(=O)CSc2nc3ccccc3[nH]2)c1,20.6µM*,-0.1%,-1.8%,-17.9%,17.1%[57.1 µM],7.0%[57.1 µM]
CCC(C(=O)NCCc1ccc(Cl)cc1)n1nc(C)c2c(C)n(-c3ccccc3)nc2c1=O (stereo not given),-14.7%,-0.1%,nt,0.4%,14.9%,-1.6%
Cc1oc(-c2cccc(Cl)c2)nc1Cn1c(SCc2ccc(F)cc2)nc2cccnc21,18.4µM*,0.3%,nt,-21.9%,13.9%,13.5%
O=C(N/N=C/c1ccc(N2CCCCC2)o1)c1ccccc1[N+](=O)[O-],18.0%,15.7%,2.6%,-2.7%,10µM*,-1.7%
COc1ccccc1N(Cc1cc2cccc(C)c2[nH]c1=O)C(=O)c1cccc(Cl)c1,?,1.6%,nt,?,15.3%,-2.5%
CCOc1ccc(CCNC(=O)c2ccc3ccccc3n2)cc1OCC,?,20.0%,1.1%,-7.4%,16.6%,1.4%
CC(C)c1nnc(NC(=O)c2nc(S(=O)(=O)Cc3ccccc3F)ncc2Cl)s1,4.7%,-2.2%,-3.7%,-12.1%,50.1µM*,0.1%
O=C(CCCN1C(=O)/C(=C/c2ccccc2Cl)SC1=S)NNC(=O)c1cccnc1,?,11.4%,-3.2%,-11.6%,18.9%,-1.9%
Nn1c(SCc2ccc(C(=O)O)cc2)nnc1-c1ccc(Cl)cc1Cl,16.0%,0.0%,nt,0.0%,6.9%,0.9%
COc1ccc2ccccc2c1C(=O)/C=C\c1ccoc1,11.5%,12.6µM*,nt,-2.7%,?,2.5%
COc1ccccc1NS(=O)(=O)c1cccc(C(=O)N/N=C/c2cn(-c3ccccc3)nc2-c2ccccc2)c1,?,2.5%,1.2%,-8.2%,9.3%[57.1 µM],4.4%
O=c1c(C(c2ccc(F)cc2)c2c(O)nc3n(c2=O)CCS3)c(O)nc2n1CCS2,10.4%,3.0%,4.8%,2.1%,12.6µM*,5.6%[57.1 µM]
Cc1c(CNC2CCCCC2)c(C(=O)O)c(C)n1Cc1ccc(F)cc1,0.0%,-0.4%,nt,4.7%,2.5%,-1.4%
Cc1cccc(/C=C/c2onc(C)c2[N+](=O)[O-])n1,14.6µM*,21.1%,nt,18.4µM*,?,-2.6%[57.1 µM]
Nc1nc(Br)c2c(F)cccc2c1-c1ccc(Cl)cc1,?,24.8%,0.2%,8.6%,5.62µM*,12.8%
COc1ccc(-c2cc(C(F)(F)F)n3nc(C)c(-c4ccccc4)c3n2)cc1OC,3.3%,-0.7%,nt,-8.1%,24.9%,7.2%
Cc1cc2c(cc3c(SCC(=O)Nc4cccc(Cl)c4C)nnc(C)n32)o1,22.8%,-0.1%,nt,12.1%,18.8%,-1.6%
Cc1onc(-c2ccccc2Cl)c1C(=O)OCC(=O)Nc1cccc(S(=O)(=O)N2CCOCC2)c1,18.4µM*,0.2%,-1.6%,-7.3%,16.1%[57.1 µM],3.3%[57.1 µM]
N#C/C(=C\c1ccc(Sc2ccccc2)o1)c1nc2ccccc2[nH]1,-23.6%,8.4%,0.0%,-5.6%,-21.8%,-10.9%
SMILES,Nrf2 block,Nrf2 ARE act,GALK inh,A549 tox,rTrxR1 inhibitor,TrxR1 substrate
COc1cc2c(cc1NC(=O)CN(C)Cc1ccc(OC)c(OC)c1)oc1ccccc12,16.4µM*,-1.0%,1.9%,-12.4%,27.8%,7.3%
CCN(CC)c1nc(SCCOC(=O)Nc2ccccc2)nc(N(CC)CC)n1,20.6µM*,2.7%,-4.5%,?,31.0%,1.8%
CC(C)(C)OC(=O)COc1cc(OCC(=O)OC(C)(C)C)c2c(=O)cc(-c3ccccc3)oc2c1,23.1µM*,-2.3%,-3.0%,16.4µM*,-4.9%,-1.4%
Cc1cc(Cl)ccc1NC(=S)NCCCO,0.2%,-0.5%,-1.0%,1.2%,?,-1.9%
Cc1ccc(NC(=O)c2c(C(=O)Nc3ccccc3)sc3nc(C)cc(=O)n23)c(C)c1,5.7%,-0.9%,nt,-11.7%,6.8%,-2.5%
CCN(CC)C(=O)COc1ccc(-c2nnc(N3CCCCC3)c3ccccc23)cc1,-10.6%,2.3%,-4.1%,-11.0%,16.3%,-0.9%
C(=C\c1ccnc2ccccc12)/c1ccc(N(Cc2ccccc2)Cc2ccccc2)cc1,nt,nt,nt,nt,-2.0%,-4.7%
O=C(CN1CCN(c2ncc(C(F)(F)F)cc2Cl)CC1)NCCNc1ncc(C(F)(F)F)cc1Cl,14.6µM*,0.2%,0.4%,?,12.7%[0.457 µM],-13.5%
CC[C@@]1(c2cccc(C)c2)C(=O)N(C(=O)OC)N1C(=O)OC,?,-0.2%,nt,-9.0%,2µM*,4.5%
